Rows were chosen to be rich in hits. Some 5.7% of all compounds tested hit in one or more screens of this group.
Nrf2 inh = Nrf2 pathway inhibition; A549 ARE-Fluc reporter, luciferase luminescence, 18-24 h; Potency, µM (titrated, usually from 46 µM), without a hit: at the top dose activity change, negative = inhibition, most hits filed as inhibitors; 2.1% of 360,000 active; AID 504444; note: potency is the fitted concentration of half-maximal effect; nearly all actives have a fitted effect of over 60% in size
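Nrf2 activity is the BugLite luminescence, read 15 min after reagent at room temperature, following CellTiter-Fluor cytotoxicity readout (30 min, 37C). Compound titrations were applied for 18-24 h to 5000 A549 ARE_Fluc cells/well in 5% FBS OPTI-MEM.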
A549 tox = A549 cytotoxicity, counter-screen for Nrf2 inhibitors; A549 ARE-Fluc cells, CellTiter-Fluor viability, 18-24 h; Potency, µM (highest dose often 46 µM), for the others: at the top dose activity change, negative = cytotoxicity, most hits filed as inhibitors; 0.16% of 390,000 active; AID 504648; note: potency is the fitted concentration of half-maximal effect
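A549 ARE_Fluc cells in 5% FBS OPTI-MEM were exposed to compounds in concentration-response for 18-24 h at 37 deg C. Viability was read by CellTiter-Fluor fluorescence (Ex 405/Em 525) after 30 min, before the luciferase read.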
KB-V1 MDR tox = kills drug-selected multidrug resistant KB-V1 cells; 3.4% of 400,000 active; KB-V1 MDR cells viability, CellTiter-Glo, 72 h; Potency, µM (top dose mostly 46.1 µM), actives largely listed as cytotoxic; AID 1347076; note: potency is the fitted concentration of half-maximal effect; nearly all actives have a fitted effect of over 60% in size
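Luminescent ATP read-out (CellTiter-Glo, 10 min) measures survival of drug-selected KB-V1 MDR cells after 72 h, 37 degrees C compound exposure. Medium: phenol-red-free DMEM, 10% FBS. Values from fitted concentration-response curves.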
KB-3-1 tox = KB-3-1 parental cell cytotoxicity; Potency, µM (series often up to 46.1 µM), usual class: cytotoxic; KB-3-1 viability, CellTiter-Glo ATP luminescence, 72 h; 1.4% of 400,000 active; note: potency is the fitted concentration of half-maximal effect; nearly all actives have a fitted effect of over 60% in size
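Multi-concentration cytotoxicity screen in KB-3-1 cells grown in DMEM lacking phenol red with 10% FBS. After 72 h at 37 °C with compound, ATP-dependent luminescence was recorded.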
Giardia kill = kills Giardia lamblia; 0.15% of 340,000 active; activity change, % at 7.66 µM, hits read low; Giardia lamblia trophozoite viability; in the data active = activity change below about -80%; inconclusive = between about -30% and that limit;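 note: parasites exposed to compound for two days anaerobically before the ATP read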
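ATP-content bioluminescence gauges trophozoite survival. Cells (100/well) receive compound and incubate anaerobically for 48 hrs at 37 deg C; detection reagent follows for 15-30 min at room temperature.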
PI4K2A inh = inhibitors of human PI4K2A | activity change, negative = inhibition, % at 76.9 µM | 0.13% of 420,000 active | purified PI4K2A, ADP-Glo luminescence, 1 h; stronger effect = lower value | Q9BTU6; in the data active = activity change below about -50%; inconclusive = mostly about -30% to -49%;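 note: -100% = wells without enzyme as full effect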
Target sequence (Q9BTU6 whole entry, looked up): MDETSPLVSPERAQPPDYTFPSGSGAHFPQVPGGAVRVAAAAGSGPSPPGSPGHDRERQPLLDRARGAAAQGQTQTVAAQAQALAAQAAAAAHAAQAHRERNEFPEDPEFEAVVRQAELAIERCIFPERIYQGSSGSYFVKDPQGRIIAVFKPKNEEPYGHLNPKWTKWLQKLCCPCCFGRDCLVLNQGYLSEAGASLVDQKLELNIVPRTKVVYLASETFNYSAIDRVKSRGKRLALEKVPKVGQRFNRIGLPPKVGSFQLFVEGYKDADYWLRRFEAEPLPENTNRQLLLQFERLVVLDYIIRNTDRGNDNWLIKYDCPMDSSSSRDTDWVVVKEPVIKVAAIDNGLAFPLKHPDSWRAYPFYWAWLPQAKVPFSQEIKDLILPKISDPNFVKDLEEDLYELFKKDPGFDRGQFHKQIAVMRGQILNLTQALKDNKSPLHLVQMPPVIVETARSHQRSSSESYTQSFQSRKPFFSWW
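ADP-Glo luminescence measured ADP generated by PI4K2A enzyme (4 ug/mL before mixing) with 1.2 mM PI substrate (pre-mix) and 300 microM ATP (pre-mix). Tris pH7.5 buffer with MgCl2, Triton X-100; 1 h reaction at ambient temperature.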
Active calls of the source: *; i = inactive; ? = inconclusive; · = no result shown. Unless noted, calls come from the whole dose curve; as a rule, active = well fitted curve in the direction sought with a large enough effect; inconclusive = small, poorly fitted or top-dose-only effect, or another doubt; inactive = no such curve, though single readings can be large; an effect the other way counts as inactive or inconclusive. Unless noted, % is set by controls: 0 for no effect and ±100 for the full control effect.

SMILES	Nrf2 inh	A549 tox	KB-V1 MDR tox	KB-3-1 tox	Giardia kill	PI4K2A inh
O=C1NCCN1c1ncc([N+](=O)[O-])s1	2.2%	-5.7%	i	i	-88.1*	5.6
CC1Cc2ccccc2N1C(=O)CSc1ccccc1 (configuration not stated)	?	2.8%	16.4µM*	i	-12.9	0.0
CCOc1ccc(CCNC(=O)c2cc3ccsc3n2C)cc1OCC	·	·	·	·	·	-0.8
Cc1cccc(N(C)C(=S)Oc2ccc3c(c2)C2CCC3C2)c1 (configuration not stated)	·	·	·	·	·	-3.3
CCC(=O)Nc1cc(OC)c(NC(=O)c2ccccc2)cc1OC	4.3%	-2.9%	i	i	-14.9	8.9
COC(=O)[C@]12C[C@H](CC(=O)NCc3ccc(C)o3)C(=O)N(Cc3cccc4ccccc34)C1=C[C@H](COCc1ccccc1)O[C@@H]2C	·	·	·	·	·	-5.8
O=C(Nc1ccccc1Br)c1ccc(OC(=S)N2CCOCC2)cc1	1.4%	-7.1%	i	i	3.8	4.7
CCOCCCn1c(=N)c(C(N)=S)cc2c(=O)n3cccc(C)c3nc21	16.4%	?	16.4µM*	?	0.4	-21.9
CCCOCc1cc(CN2CCN(c3ccccc3OC)CC2)c(O)c2ncccc12	?	4.8%	·	·	·	7.7
C=CCN1C(=O)C(CC(=O)Nc2ccc(OCCC)cc2)N(CCCN2CCN(Cc3ccccc3)CC2)C1=S (configuration not stated)	18.4µM*	?	?	i	-7.6	9.5
COc1ccc(C(=O)Nc2nc(C)c3cc4c(cc3n2)OCO4)cc1	25.3%	1.1%	i	i	7.8	-4.3
Cc1cccc(N2CCN(C(=S)c3ccc(-c4ccccc4[N+](=O)[O-])o3)CC2)c1	-17.9%	?	?	16.4µM*	8.4	3.7
COc1ccc(OC)c(CNS(=O)(=O)c2ccc3[nH]c4c(c3c2)CCCCC4)c1	16.4µM*	-10.7%	20.6µM*	?	·	0.6
CN(C)S(=O)(=O)c1ccc2nc(COCc3nc4ccc(S(=O)(=O)N(C)C)cc4[nH]3)[nH]c2c1	·	·	·	·	·	-3.4
CC[n+]1c(/C=C/C=C/N(C(C)=O)c2ccccc2)sc2cc(OC)ccc21	-11.4%	14.6µM*	13µM*	3.26µM*	8.2	-12.7
Cc1ccc(C(=O)COc2nc(C)cc(C)c2C#N)cc1	-29.6%	-17.9%	10.3µM*	i	-7.3	-1.3
Cn1c(=O)c2c(nc(NCCc3ccccc3)n2Cc2ccc(Cl)cc2)n(C)c1=O	?	-4.4%	?	?	·	-5.4
COc1ccc(CNc2oc(-c3cccc4ccccc34)nc2C#N)cc1	-14.9%	15.8%	i	i	-3.7	0.4
NC(=S)n1[nH]c(-c2ccc([N+](=O)[O-])cc2)c(N=Nc2ccc(Cl)cc2)c1=O	5.17µM*	?	i	18.4µM*	-1.6	-2.1
C[C@H]1COc2cc(Br)ccc2S(=O)(=O)N1Cc1cn(CC2CCCCC2)nn1	·	·	·	·	·	2.8
CCCCc1c(C)c(C#N)c2nc3ccccc3n2c1NCCN(C)C	6.51µM*	6.51µM*	i	i	-5.9	-1.6
Clc1ccccc1CSc1nnc(C2CCNCC2)o1	16.4%	-7.1%	i	i	·	-0.2
CCN(CC)S(=O)(=O)c1ccc(C(=O)Nc2nnc(CSC)o2)cc1	4.8%	1.1%	?	i	2.1	-2.7
O=[N+]([O-])c1ccc(CN2CCN(c3ccccc3)CC2)o1	?	3.7%	i	i	-92.1*	-12.4
CCN1C(=O)[C@@H]2[C@@H](c3ccc(-c4ccccc4)cc3)N3CCC[C@@]3(C(=O)OC)[C@@H]2C1=O	4.4%	-5.5%	i	i	3.2	-1.2
COc1cccc(C2c3c(ncn(-c4ccccc4C#N)c3=N)Oc3ccc4ccccc4c32)c1 (configuration not stated)	?	-2.0%	·	·	·	·
O=C(O)Cc1cc(F)c(S(=O)(=O)N2CCN(S(=O)(=O)c3ccc4c(c3)OCCO4)CC2)cc1F	-7.3%	-0.9%	·	·	·	·
